This is an account of results in PubChem BioAssay (EPA / NIEHS).

By AC50 is commonly meant the concentration at which the activity in the assay is half-maximal.

Experiment [1] in a line: ATG_CRE_CIS: Attagene CIS-FACTORIAL HepG2 Assay for human cAMP Responsive Element (CRE) binding protein 3 (AID 2282926). The settings on record: HepG2 CRE cis-reporter, Attagene multiplexed mRNA; actives raise or lower the signal. Summed up:
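Endogenous CRE-binding activity in HepG2 is reported through a cis-regulated transfected reporter. Following a day of exposure, mRNA levels are determined by reverse transcription PCR and fluorescent fragment analysis; fits run in both directions versus DMSO.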

Experiment [2] deals with CCAAT/enhancer-binding protein beta (Homo sapiens) (UniProt P17676). As to the kind of experiment: ATG_C_EBP_CIS: Attagene CIS-FACTORIAL HepG2 Assay for human CCAAT/Enhancer Binding Protein (C/EBP) beta (AID 2282927). Particulars: HepG2 Attagene cis-factorial transcription factor reporter; actives raise or lower the signal. An outline of the steps: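 HepG2, transient MRTU transfection, 24 h treatment. RT-PCR plus CE fluorescence; DMSO negative control, bidirectional fit.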

A short description of experiment [3]: ATG_CMV_CIS: Attagene CIS-FACTORIAL HepG2 Assay for human CMV (Internal Marker) (AID 2282928).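 Also: endpoint acts as a background internal control marker rather than a target.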 Particulars: HepG2 CMV promoter reporter, transcription factor profiling; actives raise or lower the signal. An outline of the steps: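 Cell system: HepG2, transiently transfected multiple reporter units under cis promoters. Exposure: 24 h. Detection: RT-PCR, FAM labeling, HpaI digestion, capillary electrophoresis. Analysis: bidirectional, DMSO baseline.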

Experiment [4] can be described thus: ATG_DR4_LXR_CIS: Attagene CIS-FACTORIAL HepG2 Assay for human Liver X Receptor (LXR), DR4 submotif (AID 2282929). Particulars: HepG2 Attagene DR4 cis-reporter, mRNA transcription; actives raise or lower the signal. Summed up: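 Fluorescence intensity of labelled reporter cDNA fragments, separated by capillary electrophoresis, gives the signal. HepG2 cells bearing cis-regulated reporter constructs were treated 24 h; activity fitted bidirectionally relative to DMSO negative control.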

Experiment [5] deals with Aryl hydrocarbon receptor (Homo sapiens) (UniProt P35869). As to the kind of experiment: ATG_Ahr_CIS: Attagene CIS-FACTORIAL HepG2 Assay for human Aryl Hydrocarbon Receptor (Ahr) (AID 2282930). Particulars: HepG2 AhR cis-factorial reporter transcription; actives raise or lower the signal. Summed up: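 Endogenous factor activity is tracked through cis-promoter reporter units transfected into HepG2 cells. Transcript levels at 24 h are read by fluorescent RT-PCR and capillary electrophoresis, with activity in either direction scored relative to DMSO.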

Experiment [6] is described as follows: ATG_AP_2_CIS: Attagene CIS-FACTORIAL HepG2 Assay for human Activator Protein 2 (AP-2) (AID 2282932). Particulars: HepG2 AP-2 cis-reporter, Attagene transcription factor profiling; actives raise or lower the signal. Summed up: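 HepG2 cells transiently transfected with cis-element reporter units and exposed for 24 h. Reporter mRNA measured by RT-PCR, FAM labelling, HpaI digestion and capillary electrophoresis. Changes in either direction fitted relative to DMSO.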

Experiment [7] concerns the target Retinoic acid receptor alpha (Homo sapiens) (UniProt P10276). As to the kind of experiment: ATG_DR5_RAR_CIS: Attagene CIS-FACTORIAL HepG2 Assay for human Retinoic Acid Receptor Alpha (RARE), DR5 submotif (AID 2282934). Particulars: HepG2 Attagene cis-factorial RARE DR5 reporter, mRNA; actives raise or lower the signal. Summed up: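 After 24 h of chemical exposure, transiently transfected HepG2 cells were lysed for total RNA; the DR5-regulated reporter transcript was quantified via RT-PCR and capillary electrophoresis, with activity fitted bidirectionally against DMSO.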

Experiment [8] addresses Transcription factor E2F1 (Homo sapiens) (UniProt Q01094). The experiment is described as follows: ATG_E2F_CIS: Attagene CIS-FACTORIAL HepG2 Assay for human E2F Transcription Factor 1 (AID 2282935). Particulars: HepG2 Attagene cis-reporter, E2F reporter RNA transcripts; actives raise or lower the signal. Summed up:
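Endogenous E2F1 activity read through cis-promoter reporter units transfected into HepG2. After 24 h compound treatment, reporter mRNA measured by RT-PCR, HpaI digestion and capillary electrophoresis. Bidirectional fit versus DMSO.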

A short description of experiment [9]: ATG_E_Box_CIS: Attagene CIS-FACTORIAL HepG2 Assay for human Enhancer Box (E-box) (AID 2282936). The settings on record: HepG2 E-box cis-reporter transcription, actives raise or lower the signal. An outline of the steps: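 HepG2 cells transiently transfected with multiplexed cis-element reporter units, dosed 24 h; reporter mRNA quantified by RT-PCR, 6-FAM labelling, HpaI digestion and capillary electrophoresis. E-box (USF1) signal fitted bidirectionally vs DMSO.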

Experiment [10] in a line: ATG_M_61_CIS: Attagene CIS-FACTORIAL HepG2 Assay for M61 Transcription Factor (Internal Marker) (AID 2282937). The settings on record: HepG2 Attagene CIS-FACTORIAL M61 internal marker reporter; actives raise or lower the signal. An outline of the steps:
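Endogenous transcription factor activity in HepG2 is read through transiently transfected cis-element reporter units. After 24 h dosing, RNA undergoes reverse transcription, PCR and primer extension with 6-FAM before capillary electrophoresis; DMSO-referenced bidirectional fit.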

A short description of experiment [11]: ATG_EGR_CIS: Attagene CIS-FACTORIAL HepG2 Assay for human Early Growth Response 1 (EGR1) (AID 2282938). The settings on record: HepG2 Attagene CIS-FACTORIAL EGR reporter mRNA; actives raise or lower the signal. Summed up:
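Activity is taken as induction or loss of reporter mRNA versus DMSO, fitted bidirectionally. Transcripts from cis-regulated reporter units in transiently transfected HepG2 were measured after 24 h by RT-PCR with capillary electrophoresis.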

Experiment [12] can be described thus: ATG_M_19_CIS: Attagene CIS-FACTORIAL HepG2 Assay for M19 Transcription Factor (Internal Marker) (AID 2282939). The settings on record: HepG2 Attagene CIS-FACTORIAL M19 internal marker reporter; actives raise or lower the signal. An outline of the steps:
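Transfect HepG2 with MRTU reporter library → dose chemical, 24 h → isolate total RNA, reverse-transcribe with oligo(dT) → PCR, 6-FAM label, HpaI cut (2 h, 37 C) → capillary electrophoresis. Bidirectional fit vs DMSO.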

Experiment [13] is described as follows: ATG_Ets_CIS: Attagene CIS-FACTORIAL HepG2 Assay for human Erythroblast Transformation Specific (ETS) (AID 2282941). The settings on record: HepG2 ETS cis-reporter transcription, actives raise or lower the signal. An outline of the steps:
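After transient cis-reporter transfection, HepG2 cells receive test chemical for 24 h. Reporter mRNA levels, measured by RT-PCR and capillary electrophoresis fluorescence, are analysed bidirectionally relative to the DMSO baseline.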

Experiment [14] concerns the target Hepatocyte nuclear factor 3-beta (Homo sapiens) (UniProt Q9Y261). As to the kind of experiment: ATG_FoxA2_CIS: Attagene CIS-FACTORIAL HepG2 Assay for human Forkhead box A2 (FOXA2) (AID 2282942). The settings on record: HepG2 cis-reporter transcription factor activity, 24 h; actives raise or lower the signal. An outline of the steps: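 Reporter transcript induction is measured by fluorescence after capillary electrophoresis of RT-PCR products from HepG2 cells exposed 24 h. Cis-regulated reporter units report endogenous factor activity; curves fitted both directions against DMSO.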

Experiment [15] is described as follows: ATG_FoxO_CIS: Attagene CIS-FACTORIAL HepG2 Assay for human Forkhead box O (FoxO) (AID 2282943). The settings on record: HepG2 Attagene cis-reporter, FoxO element, mRNA; actives raise or lower the signal. Summed up: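 Transfected HepG2 reporter cells exposed to test chemical for 24 h; reporter RNA measured by reverse transcription, PCR and fluorescent capillary electrophoresis; curves fitted for increases and decreases against DMSO.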

Experiment [16] can be described thus: ATG_GLI_CIS: Attagene CIS-FACTORIAL HepG2 Assay for human Zinc Finger Protein GLI1 (AID 2282945). The settings on record: HepG2, Attagene cis-factorial reporter mRNA, GLI element; actives raise or lower the signal. Summed up: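 Transiently transfected HepG2 cells report endogenous transcription factor activity via cis-element-driven reporter units. After 24 h compound exposure, reporter mRNA was measured by RT-PCR with capillary electrophoresis; bidirectional fitting against DMSO baseline.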

The nature of experiment [17]: ATG_AP_1_CIS: Attagene CIS-FACTORIAL HepG2 Assay for human Activator Protein 1 (AP-1) (AID 2282931). Particulars: HepG2 Attagene cis-factorial AP-1 reporter mRNA; actives raise or lower the signal. Summed up: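 Multiplexed HepG2 reporter assay, 24 h dosing. mRNA induction detected by RT-PCR plus capillary electrophoresis. Activity fitted in both directions against DMSO.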

Experiment [18] can be described thus: ATG_BRE_CIS: Attagene CIS-FACTORIAL HepG2 Assay for human Bone Morphogenetic Protein (BMP) Response Element (BRE) (AID 2282933). The settings on record: HepG2 BMP response element reporter, Attagene transcription factor profiling; actives raise or lower the signal. An outline of the steps:
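Transient MRTU transfection of human HepG2 liver cells; 24 h compound treatment; total RNA isolated, reverse-transcribed, PCR-amplified, 6-FAM labelled, HpaI-cut, capillary electrophoresis. DMSO = negative control/baseline, bidirectional fit.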

Experiment [19] in a line: ATG_GATA_CIS: Attagene CIS-FACTORIAL HepG2 Assay for human GATA Binding Protein (AID 2282944). The settings on record: HepG2 GATA cis-element reporter, Attagene multiplex mRNA; actives raise or lower the signal. An outline of the steps: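 Transient MRTU transfection, HepG2, 24 h compound exposure. Total RNA → oligo(dT) RT → PCR → 6-FAM primer extension → HpaI cut → CE. Bidirectional fit vs DMSO.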

Experiment [20] in a line: ATG_ERE_CIS: Attagene CIS-FACTORIAL HepG2 Assay for Estrogen Response Element (ERE) (AID 2282940). The settings on record: HepG2 ERE cis-reporter, Attagene RNA transcript; actives raise or lower the signal. Summed up: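 Transient MRTU transfection of human HepG2; cis-element promoters; 24 h dosing; total RNA → RT (oligo dT) → PCR → 6-FAM primer extension → HpaI digest → CE fluorescence. Bidirectional fit, DMSO baseline.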

The source made the active and inactive calls. The calls were made as follows: active = hit-call score of the fitted dose curve at least 0.9, where 1 is the maximum; inactive = score below 0.9.

Retinoic acid receptor alpha (Homo sapiens), sequence (P10276 whole entry, looked up): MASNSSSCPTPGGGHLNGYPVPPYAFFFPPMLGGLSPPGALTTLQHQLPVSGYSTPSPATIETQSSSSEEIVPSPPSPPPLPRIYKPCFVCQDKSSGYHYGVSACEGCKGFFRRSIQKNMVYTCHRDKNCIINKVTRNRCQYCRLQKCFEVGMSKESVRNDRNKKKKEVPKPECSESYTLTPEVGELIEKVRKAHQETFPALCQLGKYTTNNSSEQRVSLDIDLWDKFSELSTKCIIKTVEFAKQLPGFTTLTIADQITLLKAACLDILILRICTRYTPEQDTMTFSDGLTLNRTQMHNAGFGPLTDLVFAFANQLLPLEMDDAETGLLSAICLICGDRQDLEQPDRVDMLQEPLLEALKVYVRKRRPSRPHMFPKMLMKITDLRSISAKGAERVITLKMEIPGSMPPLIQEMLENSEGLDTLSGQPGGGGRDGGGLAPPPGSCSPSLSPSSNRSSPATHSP
Transcription factor E2F1 (Homo sapiens), sequence (Q01094 whole entry, looked up): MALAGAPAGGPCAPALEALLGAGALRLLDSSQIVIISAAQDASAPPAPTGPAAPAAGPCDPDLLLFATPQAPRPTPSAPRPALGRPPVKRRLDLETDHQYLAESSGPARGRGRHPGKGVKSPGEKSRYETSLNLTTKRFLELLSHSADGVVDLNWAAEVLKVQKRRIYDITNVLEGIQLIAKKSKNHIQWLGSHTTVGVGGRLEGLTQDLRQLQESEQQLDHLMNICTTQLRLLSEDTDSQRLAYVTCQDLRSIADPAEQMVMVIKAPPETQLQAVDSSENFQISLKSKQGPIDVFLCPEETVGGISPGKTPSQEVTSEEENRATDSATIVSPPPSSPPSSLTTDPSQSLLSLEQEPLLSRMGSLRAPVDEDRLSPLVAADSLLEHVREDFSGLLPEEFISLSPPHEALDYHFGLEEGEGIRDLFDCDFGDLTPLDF
CCAAT/enhancer-binding protein beta (Homo sapiens), sequence (P17676 whole entry, looked up): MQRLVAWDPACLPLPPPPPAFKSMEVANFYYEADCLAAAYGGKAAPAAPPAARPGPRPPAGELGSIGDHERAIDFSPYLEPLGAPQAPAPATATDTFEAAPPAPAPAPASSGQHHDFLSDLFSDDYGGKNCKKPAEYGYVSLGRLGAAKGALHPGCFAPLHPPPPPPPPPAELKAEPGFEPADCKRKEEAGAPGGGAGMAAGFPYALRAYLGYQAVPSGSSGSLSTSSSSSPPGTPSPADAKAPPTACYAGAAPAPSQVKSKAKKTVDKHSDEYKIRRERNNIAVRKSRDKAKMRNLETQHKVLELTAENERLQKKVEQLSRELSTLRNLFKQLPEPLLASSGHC
Hepatocyte nuclear factor 3-beta (Homo sapiens), sequence (Q9Y261 whole entry, looked up): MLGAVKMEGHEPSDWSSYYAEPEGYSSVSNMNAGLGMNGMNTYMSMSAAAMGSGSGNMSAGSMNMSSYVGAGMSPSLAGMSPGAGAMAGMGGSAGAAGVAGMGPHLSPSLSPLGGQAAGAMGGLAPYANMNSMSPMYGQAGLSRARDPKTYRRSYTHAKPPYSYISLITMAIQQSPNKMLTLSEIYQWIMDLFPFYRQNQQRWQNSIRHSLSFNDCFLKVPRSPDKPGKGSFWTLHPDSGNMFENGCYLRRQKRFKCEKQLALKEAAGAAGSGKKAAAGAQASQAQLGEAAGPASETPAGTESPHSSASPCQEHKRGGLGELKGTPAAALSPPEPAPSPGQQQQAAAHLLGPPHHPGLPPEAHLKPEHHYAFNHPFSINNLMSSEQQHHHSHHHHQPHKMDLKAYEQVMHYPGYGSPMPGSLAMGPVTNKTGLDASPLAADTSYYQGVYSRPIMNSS
Aryl hydrocarbon receptor (Homo sapiens), sequence (P35869 whole entry, looked up): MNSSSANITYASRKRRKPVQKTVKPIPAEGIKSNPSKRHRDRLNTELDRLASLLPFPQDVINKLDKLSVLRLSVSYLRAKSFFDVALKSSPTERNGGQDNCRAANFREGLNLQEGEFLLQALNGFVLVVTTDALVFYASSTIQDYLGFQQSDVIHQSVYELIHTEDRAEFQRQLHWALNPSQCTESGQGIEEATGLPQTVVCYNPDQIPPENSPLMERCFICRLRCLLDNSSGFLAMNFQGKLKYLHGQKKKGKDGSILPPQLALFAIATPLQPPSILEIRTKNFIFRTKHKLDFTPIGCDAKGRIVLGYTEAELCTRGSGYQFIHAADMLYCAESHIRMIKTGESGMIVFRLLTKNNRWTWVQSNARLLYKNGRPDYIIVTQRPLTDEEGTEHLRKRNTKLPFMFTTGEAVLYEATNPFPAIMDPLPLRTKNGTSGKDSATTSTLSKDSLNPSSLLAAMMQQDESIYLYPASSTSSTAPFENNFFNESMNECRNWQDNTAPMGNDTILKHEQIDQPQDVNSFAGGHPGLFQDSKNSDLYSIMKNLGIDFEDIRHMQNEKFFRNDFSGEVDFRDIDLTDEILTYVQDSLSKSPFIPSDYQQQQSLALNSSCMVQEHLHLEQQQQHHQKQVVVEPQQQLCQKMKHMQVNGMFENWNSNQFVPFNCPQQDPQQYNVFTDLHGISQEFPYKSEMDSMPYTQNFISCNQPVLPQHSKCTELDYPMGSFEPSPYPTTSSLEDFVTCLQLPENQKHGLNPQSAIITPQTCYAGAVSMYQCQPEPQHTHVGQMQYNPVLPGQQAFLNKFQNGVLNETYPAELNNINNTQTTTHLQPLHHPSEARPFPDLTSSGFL

For the compound `CC1(CO)CN(c2ccccc2)NC1=O` (stereo not drawn), the call in experiment [1], in experiment [2], in [3], in [4], in experiment [6] and in experiment [7] was inactive. The compound was called inactive in [8], in [9], in experiment [10], in experiment [11], in experiment [12] and in experiment [13]. The compound was called inactive in experiment [14], in experiment [15] and in [16]. Further, the AC50 in [5] is 9.8 µM (active).

As to `CCCCCC(CO)CCC` (stereo not drawn), the compound was classed as inactive in experiment [1], in [2], in experiment [3], in [4], in experiment [17] and in experiment [6]. For the same compound, the outcome in experiment [18], in experiment [7], in experiment [8], in experiment [9], in experiment [10] and in experiment [11] was inactive. In addition, the call in experiment [13], in experiment [14], in [15], in experiment [19] and in experiment [16] was inactive.

`CCOc1ccccc1OCC`: the result in experiment [1], in experiment [2], in experiment [3], in experiment [4], in [17] and in experiment [6] was inactive. Besides, the compound was classed as inactive in experiment [18], in experiment [9], in [10], in [11], in experiment [12] and in experiment [13]. Also, the call in experiment [14], in experiment [15], in experiment [19] and in experiment [16] was inactive.

Take `CCCCCCCCCCCCOCCO`: the compound was classed as inactive in experiment [1], in experiment [2], in [18], in experiment [7], in experiment [8] and in [10]. The result in experiment [11], in [12] and in [13] was inactive. The concentration at half-maximal activity (AC50) was 33.4 µM (active) in [3]; 33.4 µM (active) in experiment [5]; 50.2 µM (active) in experiment [17]; 57.4 µM (active) in experiment [6]; 50.6 µM (active) in experiment [9]; 56.6 µM (active) in experiment [15]. In addition, in experiment [16], the AC50 was 60.7 µM (active).

As to `O=C1OC2(c3cc(Br)c(O)c(Br)c3Oc3c2cc(Br)c(O)c3Br)c2c(Cl)c(Cl)c(Cl)c(Cl)c21`, the compound was classed as inactive in [1], in [2], in experiment [3], in experiment [6], in experiment [18] and in experiment [8]. Besides, the result in experiment [9], in [10], in experiment [12], in experiment [14], in experiment [15] and in [19] was inactive. Further, the compound was called inactive in experiment [16]. Further, the figures for the half-maximal activity concentration (AC50) in [5], in experiment [11] and in experiment [20] were 15.1 µM (active), 35 µM (active) and 18.2 µM (active), respectively.

Turning to `Cc1ccc2ccccc2n1`, the compound was classed as inactive in experiment [1], in [2], in experiment [3], in experiment [17], in [6] and in [18]. In addition, the result in experiment [7], in [8], in experiment [9], in experiment [10], in [11] and in [12] was inactive. In addition, the outcome in experiment [13], in experiment [14], in experiment [15], in [19] and in experiment [16] was inactive. Further, in [5], the half-maximal activity concentration (AC50) was 18.3 µM (active).

Turning to `O=C1NC(=O)c2ccccc21`, the compound was classed as inactive in [1], in [2], in experiment [3], in [5], in [17] and in experiment [6]. In addition, the compound was classed as inactive in experiment [18], in experiment [8], in [10], in experiment [11], in [12] and in experiment [14]. In addition, the outcome in experiment [15] and in [16] was inactive.
